# Assay results from PubChem BioAssay AID1159580 (chemical genetic matrix, 2015).
# About 2,000 (36%) of roughly 5,500 compounds were called active. Inconclusive results (about 18%) are left out. Some of the results follow. Unmarked numbers belong to inactive results. Cut-off read from the data, not from the text of the source: active = normalized growth mostly below about 0.91 (no sharp cut-off); inconclusive = no clear call, values can overlap the other calls; inactive = mostly above about 0.92.
# Assay: chemical genetic growth profiling, strain panel (AID 1159580);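 note: tested at 20 µM; growth read once vehicle control cultures reached saturation at 30 °C; 1 = growth at the plate median or of vehicle wells; lower values mean less growth of the strain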
# Details: growth OD
smiles,measurement,setting,value
CCOC(=O)CCCCCCCCCCCCC1C=CCC1 (centres undefined),normalized growth,"S. cerevisiae deletion strains, locus YJR066W, strain TOR1, hits give low values",0.902
same,normalized growth,"S. cerevisiae deletion strains, locus YJR075W, strain HOC1, hits give low values",0.062 (active)
same,normalized growth,"S. cerevisiae deletion strains, locus YKL009W, strain mrt4, hits give low values",0.729 (active)
same,normalized growth,"S. cerevisiae deletion strains, locus YKL068W, hits give low values",0.984
same,normalized growth,"S. cerevisiae deletion strains, locus YKL085W, strain MDH1 (second series), hits give low values",0.627 (active)
same,normalized growth,"S. cerevisiae deletion strains, locus YKL085W, strain MDH1, hits give low values",0.627 (active)
same,normalized growth,"S. cerevisiae deletion strains, locus YKL160W, strain elf1, hits give low values",1
same,normalized growth,"S. cerevisiae deletion strains, locus YKR001C, strain vps1, hits give low values",0.0645 (active)
same,normalized growth,"S. cerevisiae deletion strains, locus YKR026C, strain gcn3, hits give low values",0.975
same,normalized growth,"S. cerevisiae deletion strains, locus YKR091W, strain srl3, hits give low values",0.983
same,normalized growth,"S. cerevisiae deletion strains, locus YLL001W, strain dnm1, hits give low values",1
same,normalized growth,"S. cerevisiae deletion strains, locus YLL026W, hits give low values",0.961
same,normalized growth,"S. cerevisiae deletion strains, locus YLL041C, strain sdh2, hits give low values",0.992
same,normalized growth,"S. cerevisiae deletion strains, locus YLR027C, strain aat2, hits give low values",0.973
same,normalized growth,"S. cerevisiae deletion strains, locus YLR039C, strain RIC1, hits give low values",0.0918 (active)
same,normalized growth,"S. cerevisiae deletion strains, locus YLR058C, strain SHM2, hits give low values",0.0501 (active)
same,normalized growth,"S. cerevisiae deletion strains, locus YLR102C, strain apc9, hits give low values",0.0639 (active)
same,normalized growth,"S. cerevisiae deletion strains, locus YLR113W, strain HOG1, hits give low values",1.01
same,normalized growth,"S. cerevisiae deletion strains, locus YLR221C, strain rsa3, hits give low values",0.938
same,normalized growth,"S. cerevisiae deletion strains, locus YLR258W, strain gsy2, hits give low values",0.946
same,normalized growth,"S. cerevisiae deletion strains, locus YLR262C, strain YPT6 (second series), hits give low values",0.942
same,normalized growth,"S. cerevisiae deletion strains, locus YLR262C, strain YPT6, hits give low values",0.102 (active)
same,normalized growth,"S. cerevisiae deletion strains, locus YLR268W, strain sec22, hits give low values",0.0626 (active)
same,normalized growth,"S. cerevisiae deletion strains, locus YLR320W, strain mms22, hits give low values",0.808 (active)
same,normalized growth,"S. cerevisiae deletion strains, locus YLR330W, strain CHS5, hits give low values",0.0514 (active)
same,normalized growth,"S. cerevisiae deletion strains, locus YLR342W, strain FKS1 (second series), hits give low values",0.0786 (active)
same,normalized growth,"S. cerevisiae deletion strains, locus YLR342W, strain FKS1, hits give low values",0.954
same,normalized growth,"S. cerevisiae deletion strains, locus YLR357W, strain rsc2, hits give low values",1
same,normalized growth,"S. cerevisiae deletion strains, locus YLR370C, strain arc18, hits give low values",0.994
same,normalized growth,"S. cerevisiae deletion strains, locus YLR371W, strain rom2, hits give low values",0.0661 (active)
same,normalized growth,"S. cerevisiae deletion strains, locus YLR384C, strain iki3, hits give low values",0.965
same,normalized growth,"S. cerevisiae deletion strains, locus YLR418C, strain cdc73, hits give low values",0.0873 (active)
same,normalized growth,"S. cerevisiae deletion strains, locus YML016C, strain PPZ1, hits give low values",0.0464 (active)
same,normalized growth,"S. cerevisiae deletion strains, locus YML032C, strain rad52, hits give low values",0.0734 (active)
same,normalized growth,"S. cerevisiae deletion strains, locus YML120C, strain ndi1, hits give low values",0.994
same,normalized growth,"S. cerevisiae deletion strains, locus YML124C, strain tub3, hits give low values",0.063 (active)
same,normalized growth,"S. cerevisiae deletion strains, locus YMR058W, strain fet3, hits give low values",0.991
same,normalized growth,"S. cerevisiae deletion strains, locus YMR078C, strain ctf18, hits give low values",0.0817 (active)
same,normalized growth,"S. cerevisiae deletion strains, locus YMR125W, strain sto1, hits give low values",0.951
same,normalized growth,"S. cerevisiae deletion strains, locus YMR129W, hits give low values",0.993
same,normalized growth,"S. cerevisiae deletion strains, locus YMR205C, strain PFK2, hits give low values",0.864 (active)
same,normalized growth,"S. cerevisiae deletion strains, locus YMR223W, strain ubp8, hits give low values",0.0615 (active)
same,normalized growth,"S. cerevisiae deletion strains, locus YMR231W, strain pep5, hits give low values",0.971
same,normalized growth,"S. cerevisiae deletion strains, locus YMR307W, strain GAS1, hits give low values",0.12 (active)
same,normalized growth,"S. cerevisiae deletion strains, locus YNL067W, strain RPL9B, hits give low values",0.0497 (active)
same,normalized growth,"S. cerevisiae deletion strains, locus YNL071W, strain lat1, hits give low values",0.808 (active)
same,normalized growth,"S. cerevisiae deletion strains, locus YNL128W, strain TEP1, hits give low values",0.0632 (active)
same,normalized growth,"S. cerevisiae deletion strains, locus YNL153C, strain GIM3, hits give low values",0.0549 (active)
same,normalized growth,"S. cerevisiae deletion strains, locus YNL183C, strain NPR1, hits give low values",0.893
same,normalized growth,"S. cerevisiae deletion strains, locus YNL209W, strain ssb2, hits give low values",0.982
same,normalized growth,"S. cerevisiae deletion strains, locus YNL233W, strain BNI4, hits give low values",0.0592 (active)
same,normalized growth,"S. cerevisiae deletion strains, locus YNL248C, strain rpa49, hits give low values",1.01
same,normalized growth,"S. cerevisiae deletion strains, locus YNL250W, strain rad50, hits give low values",0.848 (active)
same,normalized growth,"S. cerevisiae deletion strains, locus YNL271C, strain bni1, hits give low values",0.146 (active)
same,normalized growth,"S. cerevisiae deletion strains, locus YNL298W, strain CLA4, hits give low values",0.0648 (active)
same,normalized growth,"S. cerevisiae deletion strains, locus YNL307C, strain MCK1, hits give low values",0.0657 (active)
same,normalized growth,"S. cerevisiae deletion strains, locus YNL322C, strain KRE1 (second series), hits give low values",0.998
same,normalized growth,"S. cerevisiae deletion strains, locus YNL322C, strain KRE1, hits give low values",0.047 (active)
same,normalized growth,"S. cerevisiae deletion strains, locus YNR049C, strain mso1, hits give low values",0.987
same,normalized growth,"S. cerevisiae deletion strains, locus YNR052C, strain pop2, hits give low values",0.0632 (active)
same,normalized growth,"S. cerevisiae deletion strains, locus YOL006C, strain TOP1, hits give low values",0.119 (active)
same,normalized growth,"S. cerevisiae deletion strains, locus YOL012C, strain htz1",0.179 (active)
same,normalized growth,"S. cerevisiae deletion strains, locus YOL147C, strain pex11, hits give low values",0.0616 (active)
same,normalized growth,"S. cerevisiae deletion strains, locus YOR001W, strain rrp6, hits give low values",1
same,normalized growth,"S. cerevisiae deletion strains, locus YOR061W, strain CKA2, hits give low values",0.0461 (active)
same,normalized growth,"S. cerevisiae deletion strains, locus YOR069W, strain VPS5, hits give low values",0.0484 (active)
same,normalized growth,"S. cerevisiae deletion strains, locus YOR070C, strain gyp1, hits give low values",0.962
same,normalized growth,"S. cerevisiae deletion strains, locus YOR080W, strain dia2, hits give low values",0.99
same,normalized growth,"S. cerevisiae deletion strains, locus YOR083W, strain WHI5, hits give low values",1
same,normalized growth,"S. cerevisiae deletion strains, locus YOR106W, strain vam3, hits give low values",0.976
same,normalized growth,"S. cerevisiae deletion strains, locus YOR136W, strain idh2, hits give low values",0.0725 (active)
same,normalized growth,"S. cerevisiae deletion strains, locus YOR144C, strain elg1, hits give low values",0.0688 (active)
same,normalized growth,"S. cerevisiae deletion strains, locus YOR184W, strain ser1, hits give low values",0.0609 (active)
same,normalized growth,"S. cerevisiae deletion strains, locus YOR231W, strain MKK1, hits give low values",0.984
same,normalized growth,"S. cerevisiae deletion strains, locus YOR265W, strain rbl2, hits give low values",0.982
same,normalized growth,"S. cerevisiae deletion strains, locus YOR270C, strain vph1, hits give low values",1.01
same,normalized growth,"S. cerevisiae deletion strains, locus YOR290C, strain snf2, hits give low values",0.962
same,normalized growth,"S. cerevisiae deletion strains, locus YOR316C, strain cot1, hits give low values",0.0601 (active)
same,normalized growth,"S. cerevisiae deletion strains, locus YPL051W, strain arl3, hits give low values",0.989
same,normalized growth,"S. cerevisiae deletion strains, locus YPL078C, strain atp4, hits give low values",0.979
same,normalized growth,"S. cerevisiae deletion strains, locus YPL106C, strain sse1, hits give low values",1.12
same,normalized growth,"S. cerevisiae deletion strains, locus YPL240C, strain hsp82, hits give low values",0.988
same,normalized growth,"S. cerevisiae deletion strains, locus YPL256C, strain CLN2, hits give low values",1.03
same,normalized growth,"S. cerevisiae deletion strains, locus YPR119W, strain clb2, hits give low values",0.0692 (active)
same,normalized growth,"S. cerevisiae deletion strains, locus YPR141C, strain kar3, hits give low values",0.99
same,normalized growth,"S. cerevisiae deletion strains, locus YPR163C, strain tif3, hits give low values",0.0692 (active)
same,normalized growth,"S. cerevisiae deletion strains, locus YPR167C, strain met16, hits give low values",0.0627 (active)
same,normalized growth,"S. cerevisiae deletion strains, strain wtn01, hits give low values",0.0688 (active)
same,normalized growth,"S. cerevisiae strains, strain wild type, hits give low values",0.0499 (active)
